These results are taken from PubChem BioAssay AID504332 (National Center for Advancing Translational Sciences (NCATS), 2011).

Hit rate of the full screen: of about 350,000 compounds, about 31,000 (8.9%) were called active. A call without a number means that no potency is given here. Inconclusive results (about 15%) are left out. Calls follow the shape of the dose curve; as a rule, active = well fitted inhibition curve with a large enough effect; inconclusive = small, poorly fitted or top-dose-only effect; inactive = no such curve, though single readings can be large or run the other way. Only a selection was taken, and actives are over-represented in it overall.
Potency is read from the fitted curve at half-maximal effect.

For the experiment, the target named is Histone-lysine N-methyltransferase EHMT2 (Homo sapiens) (UniProt Q96KQ7). Briefly: qHTS Assay for Inhibitors of Histone Lysine Methyltransferase G9a. Also: nearly all actives have a fitted effect of over 75% in size. The note with it: G9a H3K9 monomethylation, AlphaScreen, 2 h; series mostly up to 59 µM. In short, it runs like this: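 Readings reflect AlphaScreen signal from monomethyl-H3K9 antibody detection. HMT at 20 nM; substrate b-H3K9 500 nM; cofactor SAM 20 uM; 2 h RT reaction; compounds tested as titrations in qHTS with 15 min preincubation.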
Histone-lysine N-methyltransferase EHMT2 (Homo sapiens), sequence (Q96KQ7 913-1193 limits assumed): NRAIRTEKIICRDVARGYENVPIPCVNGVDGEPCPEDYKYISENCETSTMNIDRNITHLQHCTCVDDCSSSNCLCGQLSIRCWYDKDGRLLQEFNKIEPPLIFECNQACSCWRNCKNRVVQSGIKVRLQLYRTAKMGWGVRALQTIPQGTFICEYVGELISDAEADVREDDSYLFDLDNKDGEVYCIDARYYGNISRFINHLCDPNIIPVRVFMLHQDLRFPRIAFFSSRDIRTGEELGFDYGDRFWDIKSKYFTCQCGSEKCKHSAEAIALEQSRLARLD
In the case of `CCOc1ccc(N(CC)C(=O)c2noc3c2COc2ccc(C)cc2-3)cc1`, the Potency result is “inactive”. For `COc1cc(SC)ccc1C(=O)N(Cc1ccccc1)c1ccccc1`, the Potency entry is “inactive”. On the same count and under the same terms, in the case of `COc1ccc(N2C(=O)C3C(C2=O)C(C(=O)c2ccccc2)N2CCCC32)cc1` (configuration not stated) it was 10 µM (active). Regarding `Cc1ccc(S(=O)(=O)N(C)C)cc1NC(=O)C(C)OC(=O)c1ccc2ccccc2n1` (configuration not stated), the activity, negative = inhibition is 10.5% [at 2.33 µM] (inactive). Regarding `Cc1ccc(NC(=O)Nc2sc3nc4n(c(=O)c3c2C)CCC(C)CC4)c(Cl)c1` (configuration not stated), the Potency result is “inactive”. As to `Cc1cccc(C2c3[nH]c4ccccc4c3CCN2C(=O)c2cc(-c3cccn3C)n[nH]2)n1` (configuration not stated), the Potency was 28.2 µM (active). Take `O=C(Cn1nc(Cc2cccnc2)c2ccccc2c1=O)N1CCN(c2ccccc2F)CC1`: the Potency entry was “inactive”. With `O=C(Nc1ccccc1)OCc1cc(-c2ccc(Cl)cc2)on1`, the Potency result is “inactive”. Turning to `COc1ccc(C(=O)CSc2nnc(COc3ccccc3)n2Cc2ccco2)cc1`, the Potency is 50.1 µM (active).

For the molecule `Cc1ccc(CN(C)CC(=O)Nc2cccc([N+](=O)[O-])c2)o1`, the Potency entry was “inactive”.

In the case of `O=C(NCCC1CCCCN1S(=O)(=O)c1cccs1)C(=O)Nc1ccc(F)cc1F` (configuration not stated), the activity, negative = inhibition was -3.33% [at 0.501 µM] (inactive). Turning to `O=C(CNc1ccccc1N1CCCC1=O)Nc1cc(Cl)ccc1-n1cncn1`, the activity, negative = inhibition was -39.6% [at 102 µM] (inactive).

With `Cc1ccc(CCNC(=O)C2CCN(c3nnc(-n4cccc4CNc4ccc(C)cc4)s3)CC2)cc1`, the Potency entry was “inactive”. Turning to `CN1CCN(CC#CCC2(O)c3ccccc3-c3ccccc32)CC1`, the Potency was 35.5 µM (active).

As to `COc1ccc(Nc2nnc(C)c3ccccc23)cc1`, the Potency result was “inactive”. As for `C=CCn1c(CCNC(=O)c2cccs2)n[nH]c1=S`, the Potency was 11.2 µM (active).

Regarding `COc1ccc(NC(=O)c2sc(N)nc2-c2ccccc2)cc1`, the Potency entry was “inactive”.

Take `COc1ccc(C)cc1NC(=O)CCS(=O)(=O)c1cccc2nonc12`: the Potency result is “inactive”. Take `CCOc1cc(N2CCOCC2)c(OCC)cc1NC(=O)COc1cccc2cccnc12`: the Potency entry is “inactive”. For the molecule `Cc1cc(NC(=O)c2cccc(Cl)c2)ccc1-c1cc2ccccc2oc1=O`, the Potency result was “inactive”.

For `Cc1cccc(C2CC(=O)Oc3c2c(=O)n(C)c2ccccc32)c1` (configuration not stated), the Potency entry is “inactive”. For `O=C(NN=C1CCC(=NNC(=O)c2cccnc2)CC1)c1cccnc1`, the Potency is 17.8 µM (active). Take `CCc1ccccc1OCCSc1nc(-c2cccs2)nc2cc(=O)[nH]n12`: the Potency result is “inactive”. With `CCOC(=O)c1c(NC(=O)c2ccc(S(=O)(=O)N(C)CC3CCCO3)cc2)sc2c1CC(C)(C)NC2(C)C` (configuration not stated), the Potency result is “inactive”. With `CCN(C(=O)COC(=O)CCOc1cccc(C)c1)c1c(N)n(Cc2ccccc2)c(=O)[nH]c1=O`, the Potency result was “inactive”. Still for that read-out and setting: the result for `Cc1ccc(NC(=O)CSc2cccc3cccnc23)c(C)c1` reads “inactive”; that for `COc1ccc(NC(=O)CSc2nnc(Cc3ccccc3)c(=O)n2N)cc1`, “inactive”; that for `COc1ccc(-n2cnnc2SCC(=O)Nc2cccc([N+](=O)[O-])c2)cc1`, “inactive”. As for `Cc1cc(C2=NNC(=Nc3ccc(S(=O)(=O)N4CCOCC4)cc3)SC2)c(C)n1CC1CCCO1` (configuration not stated), the Potency is 7.94 µM (active). As to `CCC1CCC2(CC1)NC(=O)N(CC(=O)Nc1ccc(OC)cc1)C2=O` (configuration not stated), the activity, negative = inhibition is 7.81% [at 0.501 µM] (inactive). On the same count and under the same terms, in the case of `O=C(c1ccc(F)c(S(=O)(=O)N2CCOCC2)c1)N(CCc1ccccc1)Cc1ccccc1` it was -4.88% [at 102 µM] (inactive). As for `CCN(c1ccc(NC(=O)COC(=O)CCc2nc3ccccc3n2-c2ccccc2)cc1)C(C)C`, the Potency was 15.8 µM (active). Same read-out and setting: the result for `C=CCn1c(-c2ccc3[nH]c(C)c(C)c3c2)n[nH]c1=S` reads 1 µM (active); that for `COc1ccc(Cl)cc1-n1c(=S)sc2c(=O)n(-c3ccc(F)cc3)c(SCC(=O)O)nc21`, 28.2 µM (active); that for `COCCCN(C(=O)CSCc1ccc(C)cc1)c1c(N)n(Cc2ccccc2)c(=O)[nH]c1=O`, “inactive”. On the same count and under the same terms, in the case of `COc1ccc(CCNC(=O)CN(C)S(=O)(=O)c2ccc3nc(C)sc3c2)cc1OC` it was “inactive”. Regarding `CCN1CCN(C2CCCCC2NS(=O)(=O)c2ccc(Cl)cc2)CC1` (configuration not stated), the Potency entry was “inactive”. Turning to `CCOC(=O)c1ccc(NC(=O)c2c(NCc3cccc(OC)c3)sc3c2CCC3)cc1`, the Potency is 7.94 µM (active).

For `Cc1cc(C(F)(F)F)n2ncc(-c3ccccc3)c2n1`, the Potency result was “inactive”. As for `O=C(CCS(=O)(=O)c1ccccc1)NC1CCCC1`, the Potency result was “inactive”. Take `Oc1ccccc1-c1cc(-c2ccc(Cl)cc2)n[nH]1`: the Potency entry is “inactive”. As for `COc1ccc(NC(=O)CSC2=Nc3ccccc3C3=NC(CC(=O)NCc4ccccc4OC)C(=O)N23)cc1Cl` (configuration not stated), the Potency entry was “inactive”. In the case of `COc1cc2ccccc2cc1C(=O)Nc1ccncc1`, the Potency result was “inactive”. In the case of `CCN(CC)CCCNC(=O)c1cc(-c2cccc(Cl)c2)on1`, the Potency result is “inactive”. Regarding `COc1cc([N+](=O)[O-])cc([N+](=O)[O-])c1NC(=O)N1CCOCC1`, the Potency is 50.1 µM (active). With `COc1ccc(S(=O)(=O)N(C)CC(=O)N2CCCC2)cc1Cl`, the activity, negative = inhibition was -5.71% [at 102 µM] (inactive). For `COc1ccccc1NC(=O)CC(NCCN(C)C)C(=O)O` (configuration not stated), the Potency entry was “inactive”.

Regarding `CC(=O)c1ccc(Cc2ncc(C(F)(F)F)cc2Cl)s1`, the Potency entry is “inactive”. As for `CCCCSc1nc2ccccc2[nH]1`, the Potency result was “inactive”. On to `O=C(c1ccccc1)c1cc(-c2ccccn2)c(N2CCOCC2)s1`, for which the Potency result was “inactive”. On the same count and under the same terms, in the case of `CCc1ccc(Sc2cc(C(=O)NCCCOC(C)C)c3ccccc3n2)cc1` it was “inactive”. With `Cc1cc2nc(C)n(CCCNC(=O)Nc3ccccc3)c2cc1C`, the Potency entry was “inactive”.

Consider `CCc1n[nH]c(=S)n1/N=C/c1c[nH]c2ccc(Br)cc12`, for which the Potency was 8.91 µM (active).

For `CCOC(=O)C1CCN(c2nc3c(S(=O)(=O)c4ccc(CC)cc4)nnn3c3ccc(Cl)cc23)CC1`, the Potency entry is “inactive”. Regarding `O=C(Nc1cccc([N+](=O)[O-])c1)Nc1ccc(Cl)cn1`, the Potency entry is “inactive”. Still for that read-out and setting: in the case of `CCCCCn1c(=O)[nH]c2cc(C(=O)Nc3cc(C)cc(C)c3)ccc2c1=O` it was “inactive”. Take `CCN1CCN(C(c2cccnc2)c2cc(Cl)c3cccnc3c2O)CC1` (configuration not stated): the Potency is 1.12 µM (active). For the molecule `COc1ccc(N2CCN(Cc3ccc(Br)s3)CC2)cc1`, the Potency is 3.16 µM (active). Turning to `CCC(=O)Nc1ccc(C(=O)N2CCN(C(=O)c3ccco3)CC2)cc1`, the Potency entry is “inactive”. With `CCN(CC)CCNC(=O)c1cc2c(=O)oc3ccc(C)cc3c2s1`, the Potency entry is “inactive”.

In the case of `CN(C)S(=O)(=O)c1cccc(NC(=O)COC(=O)/C=C/c2cccs2)c1`, the Potency entry is “inactive”. For `COC(=O)c1cccc(NC(=O)CN2CCC(NC(=O)c3cc(OC)c(OC)c(OC)c3)CC2)c1`, the activity, negative = inhibition was -30% [at 102 µM] (inactive).
